Measurements: PubChem BioAssay (NCI)
This is part of a sample that, as a whole, favours compounds with a hit. Of some 83,000 tested, about 20% had one in any assay.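 96-well plates, one dose, 48 hours. Percent growth reported; active if below 10.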 Values without a mark were called inactive. Activity calls are given as the source filed them.

tested on: MDA-MB-468 breast; assay: NCI-60 one-dose screen, 48 h (100 = growth as untreated, 0 = no growth, -100 = all killed); conditions: 10 µM unless noted

Compound | growth
Cc1cc(Cl)cc(Cc2cc(Cl)cc(C)c2O)c1O | 50.2%
Cc1ccc(Cn2c(N3CCC(C(=O)NCc4cccs4)CC3)nc3ccccc32)cc1 | 95.3%
Cc1cc(NC(=O)CNc2nc(Oc3ccc(F)cc3)nc(-c3ccc(F)cc3)n2)ccc1Cl | 92.5%
CN1CCN(c2ccc(Nc3nc(NCCNC(=O)c4ccccc4)c4sccc4n3)cc2)CC1 | 45.3%
O=C1CC(N2C(=O)/C(=C/C(Cl)=C\c3ccc([N+](=O)[O-])cc3)SC2=S)C(=O)N1c1ccc(Cl)cc1 (stereo not given) | -6.24% (active)
CN(CCCCN(C[C@H]1Cc2ncccc2CN1)[C@H]1CCCc2cccnc21)C1CCC(F)(F)CC1 | 95.3%
CC(C)NC(=O)N1C(=O)CCC1NNC(=O)c1ccc([N+](=O)[O-])cc1 (stereo not given) | 114%
c1ccc(CNCCN(CCNCc2ccccn2)Cc2ccc3ccccc3c2)nc1 | -10% (active)
O=C(NC1CCN(Cc2ccccc2)CC1)c1cc(-c2ccncc2)nc2ccc(Cl)cc12 | 12.8%
COc1ccc(-c2nc(N3CCCC3=O)sc2Br)cc1OC | 94.8%
Cc1onc(-c2ccccc2)c1C(=O)N/N=C/c1cc(Cl)cc(Cl)c1O | 24.7%
Nc1ccc(F)cc1F | 92.7%
O=C1CN(CCN2CC(=O)N(Cc3ccccc3)C(=O)C2)CC(=O)N1Cc1ccccc1 | 107%
O=C(CC(=O)Nc1cccc(C(=O)O)c1)Nc1cccc(C(=O)O)c1 | 108%
O=C(/C(=C/c1ccc([N+](=O)[O-])cc1)SCc1ccccc1)c1ccc(Cl)cc1 | 70.4%
Cc1ccc(C(c2c(O)c3cc(Br)ccc3[nH]c2=O)c2c(O)c3cc(Br)ccc3[nH]c2=O)cc1 | 94.7%
COc1ccc2c3ccnc(C(F)(F)F)c3n(CCCCN)c2c1 | 33.7%
Cc1ccc(C2CC(c3cccc(Nc4ccncc4)c3)=NN2c2ccc(Cl)cc2)cc1 (stereo not given) | -71% (active)
O=C(c1ccccc1)N(C(=S)NCCc1ccc(Cl)cc1)c1ccccc1 | 30.3%
CC(/C=C/c1ccccc1)=N/NC(=O)c1ccncc1 | 98.8%

Compound | growth
COc1ccc(-c2cc(-c3cccnc3)nc3sc(C(=O)Nc4ccccc4)c(N)c23)cc1OC | 80.8%
O=C(CCCCCCNC(=O)c1csc(Br)n1)NO | 26.6%
CCCCCCCCN(CCCCCCCC)CC(O)c1ccc(Cl)c(C)c1Cl (stereo not given) | 105%
COC(=O)c1ccccc1Cl | 109%
C=C1CCC2C3(C)COC(C)(C)OC3CCC2(C)C1C/C=C1/C(=O)OCC1Oc1ccccc1OC (stereo not given) | 60.6%
Cc1ccc2sc3c(NCCCN)nc4ccccc4c3c(=O)c2c1 | -6.52% (active)
N#C/C(=C\c1ccc(-c2ccc(Cl)cc2)o1)c1ccc(Cl)cc1 | 82.2%
CCCCCCCCCCCCNc1ncnc2[nH]ncc12 | 55.7%
C[C@]12CC[C@H]3[C@@H](CC=C4C[C@@H](O)CC[C@@]43C)[C@@H]1CC[C@@H]2[C@](C)(O)CCc1cccnc1 | 25.3%
c1ccc(CSc2ncccc2-c2nnc(SCCN3CCOCC3)o2)cc1 | 98.3%
N#Cc1c(-c2ccc(Cl)cc2)nc(SCC(=O)NC2=NN=C(c3ccccc3)CS2)[nH]c1=O | 47.7%
CCCCCCCCCCCCCCCc1ccc(N)c(OC2OC(CO)C(O)C(O)C2O)c1 (stereo not given) | 76.5%
O=C1Nc2ccc(F)cc2/C1=C\c1c(-c2ccccc2)nc2ccccn12 | 35.6%
CC(=O)Oc1ccc(Cl)cc1CN(C(C)=O)C1CCCCC1 | 101%
FC(F)(F)c1ccc2nc(-c3nc(-c4ccccc4)n4ccccc34)[nH]c2c1 | 83.4%
O=C(O)COCC(=O)O | 93.6%
Cc1cc(C)c([O-])c(CN(C)CCN(C)Cc2cc(C)cc(C)c2[O-])c1.O=C([O-])c1cccc(C(=O)[O-])n1.[Ti+4] | -8.96% (active)
Cc1cc(C)nc(NS(=O)(=O)c2ccc(Nc3ccc4c5c(n(CCCN(C)C)c(=O)c4c3)-c3ccccc3C5=O)cc2)n1 | 111%
CC[C@@H](C(=O)[C@H](C)[C@H](O)[C@@H](C)[C@H]1O[C@H]([C@@H](CC)C(=O)O)CC[C@H]1C)C1O[C@]2(C=C[C@@H](O)[C@]3(CC[C@@](C)([C@H]4CC[C@](O)(CC)[C@H](C)O4)O3)O2)[C@H](C)C[C@@H]1C (stereo not given in full) | 0.843% (active)
CC(=O)Oc1c(Cl)c(Cl)c(Cl)c(Cl)c1Cl | 113%
